Screens from PubChem.
IDH1 R132H inh = qHTS for Inhibitors of mutant isocitrate dehydrogenase 1 (IDH1): qHTS. Isocitrate dehydrogenase [NADP] cytoplasmic (Homo sapiens), O75874. IDH1-R132H enzyme, NADPH consumption, diaphorase/resazurin fluorescence. Potency, µM (titrated, usually from 76.6 µM), inactives show top-dose activity change, negative = inhibition, hits mostly inhibitors. actives 0.093% (n = 390,000); also: % is scaled to controls: 0 for no effect and ±100 for the full control effect; nearly all actives have a fitted effect of over 65% in size
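IDH1-R132H (0.5 ug/mL) preincubated 30 min with compound, then NADPH (0.016 mM) and alpha-KG (2 mM) added; 80 min at RT, pH 7.5. Remaining NADPH coupled via diaphorase/resazurin to fluorescence (540/590 nm); concentration-response curves normalized to no-enzyme control.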
Nrf2 block = Nrf2 qHTS screen for inhibitors | A549 ARE-Fluc reporter, luciferase luminescence, 18-24 h | Potency, µM (doses to about 46 µM), for inactives: top-dose activity change, negative = inhibition, usual class: inhibitors | actives 2.1% (n = 360,000); also: % is scaled to controls: 0 for no effect and ±100 for the full control effect; nearly all actives have a fitted effect of over 60% in size
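Reporter: ARE-Fluc in A549. Exposure: 18-24 h, 37 °C, 5% CO2, 5% FBS OPTI-MEM. Readouts: fluorescent cytotoxicity (CellTiter-Fluor), then luminescent Nrf2 signal after BugLite.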
Mito fusion act = qHTS Assay for Small Molecule Inhibitors of Mitochondrial Division or Activators of Mitochondrial Fusion; S. cerevisiae fusion-defective mutant growth rescue, CellTiterGlo 48 h; Potency, µM (series often up to 46.1 µM), for inactives: at the highest dose growth rescue (activation), usual class: activators; actives 0.23% (n = 320,000); also: % of control where 0% means no effect; nearly all actives have a fitted effect of over 45% in size
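Read-out: ATP-based luminescence (CellTiterGlo, 10 min ambient) reporting growth of fusion-defective ts yeast after 48 hours at 37C on glycerol/ethanol YPEG medium in the presence of compound.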
TrxR1 inh = qHTS Assay for Inhibitors of Mammalian Selenoprotein Thioredoxin Reductase 1 (TrxR1): qHTS; recombinant rTrxR1, NADPH fluorescence consumption, selenite substrate; Potency, µM (series often up to 114 µM), without a hit: top-dose activity change, negative = inhibition, most hits filed as inhibitors; actives 1% (n = 390,000); Thioredoxin reductase 1, cytoplasmic (Rattus norvegicus), O89049; also: % is scaled to controls: 0 for no effect and ±100 for the full control effect; nearly all actives have a fitted effect of over 65% in size
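Rat TrxR1 (90 nM in the dispensed reagent) was pre-reduced with 400 uM NADPH for 5 min at room temperature, then incubated with compound for 15 min. After 400 uM selenite was added, NADPH fluorescence (Ex 340/Em 450 nm) was followed for 8 min.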
TrxR1 substrate = qHTS Assay for Substrates of Mammalian Selenoprotein Thioredoxin Reductase 1 (TrxR1): qHTS | purified TrxR1 substrate turnover, NADPH consumption readout | Potency, µM (highest dose often 114 µM), without a hit: top-dose activity change, negative = substrate turnover | AID 588456, 2011 | Thioredoxin reductase 1, cytoplasmic (Rattus norvegicus), O89049 | actives 0.01% (n = 390,000); also: % is scaled to controls: 0 for no effect and ±100 for the full control effect; nearly all actives have a fitted effect of over 50% in size
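Rat TrxR1, dispensed at 90 nM, was prereduced with 400 uM NADPH (final) for 5 min at ~22 deg C, then incubated with compound 15 min before 400 uM selenite. A first-read NADPH fluorescence drop versus no-compound background flagged substrates.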
A549 tox-1 = Nrf2 qHTS screen for inhibitors: counterscreen for cytotoxicity; A549 ARE-Fluc cells, CellTiter-Fluor viability, 18-24 h; Potency, µM (highest dose often 46 µM), for the others: at the highest dose activity change, negative = cytotoxicity, actives largely listed as inhibitors; actives 0.16% (n = 390,000); also: % is scaled to controls: 0 for no effect and ±100 for the full control effect
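A549 ARE_Fluc cells in 5% FBS OPTI-MEM were exposed to compounds in concentration-response for 18-24 h at 37 deg C. Viability was read by CellTiter-Fluor fluorescence (Ex 405/Em 525) after 30 min, before the luciferase read.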
FLuc counter 3 = Nrf2 qHTS screen for inhibitors: Purified Fluc Biochemical Counterscreen for Hit Validation. AID 720522, 2013. actives 4% (n = 1,400). purified firefly luciferase, luminescence inhibition. Potency, µM (top dose mostly 57.5 µM), for the others: at the top dose activity change, negative = inhibition, usual class: inhibitors. shares compounds with Nrf2 block; also: % is scaled to controls: 0 for no effect and ±100 for the full control effect; nearly all actives have a fitted effect of over 65% in size
Target sequence (P08659 whole entry, looked up): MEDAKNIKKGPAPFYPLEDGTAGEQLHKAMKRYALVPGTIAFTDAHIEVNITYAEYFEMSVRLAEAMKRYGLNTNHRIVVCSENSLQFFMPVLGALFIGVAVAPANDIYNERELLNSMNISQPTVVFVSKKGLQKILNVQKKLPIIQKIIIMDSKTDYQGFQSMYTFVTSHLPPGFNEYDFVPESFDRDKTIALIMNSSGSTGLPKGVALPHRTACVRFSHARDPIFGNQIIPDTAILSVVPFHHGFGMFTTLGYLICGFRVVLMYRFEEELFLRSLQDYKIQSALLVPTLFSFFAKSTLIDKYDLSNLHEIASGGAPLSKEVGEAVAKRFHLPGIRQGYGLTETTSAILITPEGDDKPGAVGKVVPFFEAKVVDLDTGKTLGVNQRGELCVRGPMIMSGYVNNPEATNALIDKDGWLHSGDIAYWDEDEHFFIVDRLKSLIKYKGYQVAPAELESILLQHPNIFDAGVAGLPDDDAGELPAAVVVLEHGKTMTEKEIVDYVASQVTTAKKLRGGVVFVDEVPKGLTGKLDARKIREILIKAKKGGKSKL
A549 tox-2 = Nrf2 qHTS screen for inhibitors: A549 ARE-Fluc Cytotoxicity Counterscreen for Hit Validation; shares compounds with Nrf2 block; A549 ARE-Fluc cells, cytotoxicity counterscreen; Potency, µM (top dose mostly 46.1 µM), for inactives: at the highest dose activity change, negative = cytotoxicity, hits mostly inhibitors; actives 2% (n = 1,400); AID 720523, 2013;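 also: cells exposed to compounds for 18 to 24 hours; % is scaled to controls: 0 for no effect and ±100 for the full control effect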
ARE-Fluc inh = Nrf2 qHTS screen for inhibitors: Nrf2 A549 ARE-Fluc Confirmation Assay for Hit Validation. shares compounds with Nrf2 block. A549 ARE-firefly luciferase reporter, luminescence. Potency, µM (titrated, usually from 46.1 µM), for the others: at the top dose activity change, negative = inhibition, usual class: inhibitors. actives 74% (n = 1,400). AID 720524, 2013; also: % is scaled to controls: 0 for no effect and ±100 for the full control effect; nearly all actives have a fitted effect of over 65% in size
Numbers without * were called inactive; [ ] = dose if it differs, or a comment. Rows were chosen to be rich in hits. Some 3.1% of all compounds tested hit in one or more screens of this group. Calls follow the shape of the dose curve; as a rule, active = well fitted curve in the direction sought with a large enough effect; inconclusive = small, poorly fitted or top-dose-only effect, or another doubt; inactive = no such curve, though single readings can be large; an effect the other way counts as inactive or inconclusive. Potency is read from the fitted curve at half-maximal effect.

Screening CCc1cccc(C)c1NC(=O)CSc1nc2ccc(N3C(=O)c4ccccc4C3=O)cc2s1 returned IDH1 R132H inh 0%, Nrf2 block inconclusive, Mito fusion act 1%, TrxR1 inh 6%, TrxR1 substrate -6% and A549 tox-1 -6%.
CC(=O)c1ccc(NC(=O)CCn2cccn2)cc1 was read as IDH1 R132H inh -4%, Nrf2 block inconclusive, TrxR1 inh 4%[57.1 µM], TrxR1 substrate 2%[57.1 µM] and A549 tox-1 6%.
`O=S(=O)(c1ccc(Cl)cc1)N1CCN(S(=O)(=O)c2ccc3c(c2)OCCO3)CC1` gave Nrf2 block -3% and A549 tox-1 -1%.
`Cc1ccc(S(=O)(=O)N2CCN(c3nc(-c4cncn4C)nc4ccccc34)CC2)cc1` gave Nrf2 block -10%, TrxR1 inh 7%, TrxR1 substrate 11% and A549 tox-1 -1%.
For O=C(NCc1ccccc1)C1=C[C@@H](c2csc3ccccc23)C[C@@H](OCc2ccc(CO)cc2)O1 the results were IDH1 R132H inh 6%, Nrf2 block 6.5µM*, Mito fusion act 0%, TrxR1 inh 9%[57.1 µM], TrxR1 substrate 10%[57.1 µM], A549 tox-1 inconclusive, FLuc counter 3 1%, A549 tox-2 -26% and ARE-Fluc inh 18µM*.
Screening COc1ccc(CNC(=O)C2CCCCN2S(=O)(=O)c2ccc(F)cc2)cc1 (stereo unspecified) returned IDH1 R132H inh -5%, Nrf2 block -6%, TrxR1 inh 10%[57.1 µM], TrxR1 substrate 4%[57.1 µM] and A549 tox-1 -6%.
`CN(c1ccc(C(=O)N2CCN(Cc3ccc4c(c3)OCO4)CC2)cc1)S(=O)(=O)c1ccccc1` gave IDH1 R132H inh -2%, Nrf2 block 6.5µM*, Mito fusion act 7%, TrxR1 inh 6%, TrxR1 substrate -3%, A549 tox-1 3%, FLuc counter 3 2%, A549 tox-2 1% and ARE-Fluc inh 9.2µM*.
`N=c1ccn2c(n1)O[C@H]1[C@H](O)[C@@H](CO)O[C@H]12` gave IDH1 R132H inh 4%, Nrf2 block 0.18µM*, Mito fusion act -5%, TrxR1 inh 0%[57.1 µM], TrxR1 substrate 3%[57.1 µM], A549 tox-1 -9%, FLuc counter 3 2%, A549 tox-2 -9% and ARE-Fluc inh 0.092µM*.
CCC(C)N1CCC2(CC1)N=c1c(c3c4c5c(C)c(O)c3c(O)c1=NC(=O)C(C)=CC=C[C@H](C)[C@H](O)[C@@H](C)[C@@H](O)[C@@H](C)[C@H](OC(C)=O)[C@H](C)[C@@H](OC)C=CO[C@@](C)(O5)C4=O)N2 (stereo partly specified) was read as IDH1 R132H inh -4%, Nrf2 block 8.2µM*, Mito fusion act 0%, TrxR1 inh 6%, TrxR1 substrate -4%, A549 tox-1 inconclusive, FLuc counter 3 -14%, A549 tox-2 inconclusive and ARE-Fluc inh inconclusive.
COc1nnc(-c2ccc(N3CCCCC3)c(NC(=O)c3ccccc3Cl)c2)c2ccccc12 was read as IDH1 R132H inh 0%, Nrf2 block 6.5µM*, TrxR1 inh 8%, TrxR1 substrate 5%, A549 tox-1 -30%, FLuc counter 3 2%, A549 tox-2 -29% and ARE-Fluc inh 6.5µM*.
CCn1c(=O)cc(SCC(=O)Nc2cc(Cl)ccc2OC)c2ccccc21 was read as IDH1 R132H inh 0%, Nrf2 block inconclusive, TrxR1 inh 41%, TrxR1 substrate 13% and A549 tox-1 -9%.
Screening CCCCCC(=O)Nc1cccc(C2=NOC3(C2)C[C@H](C(N)=O)N(C(=O)COc2ccc(Cl)cc2)C3)c1 (stereo partly specified) returned IDH1 R132H inh -1%[38.3 µM], Nrf2 block inconclusive, Mito fusion act -17%, TrxR1 inh 4%, TrxR1 substrate -12% and A549 tox-1 3%.
Cc1ccc(NC(=O)COc2ccccc2C#N)cc1S(=O)(=O)N1CCCCCC1 was read as IDH1 R132H inh 0%, Nrf2 block 2%, Mito fusion act 30%, TrxR1 inh 28%, TrxR1 substrate 8% and A549 tox-1 -17%.
Screening Cc1cc(C)cc(-n2c(SCC(=O)N3CCOCC3)nc3c([nH]c4ccccc43)c2=O)c1 returned IDH1 R132H inh 13%, TrxR1 inh -1%[57.1 µM], TrxR1 substrate -1%[57.1 µM] and A549 tox-1 1%.
O=[N+]([O-])c1ccc(CN2CCN(c3ccc([N+](=O)[O-])cc3)CC2)cc1 was read as IDH1 R132H inh 4%, Nrf2 block 7.3µM*, Mito fusion act 30%, TrxR1 inh -6%[57.1 µM], TrxR1 substrate -9%, A549 tox-1 -24%, FLuc counter 3 -1% and A549 tox-2 -16%.
COc1ccc(-c2cn3cccnc3n2)cc1NC(=O)c1c(F)cccc1F was read as IDH1 R132H inh -10%, TrxR1 inh -21%[57.1 µM], TrxR1 substrate 61%[57.1 µM] and A549 tox-1 1%.
